# ± gives the standard deviation.
# Experiments:
# [1] = system: MILI (PIWIL2) piRISC loaded with L1MC piRNA (26 nt); assay: pre-steady-state target cleavage rate (min^-1); guide: L1MC piRNA 5'p-UAACUAAAUACUAUGCAAGCUGUAGG; higher = faster piRNA-guided slicing of the target;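 further: 1 nM active piRISC with 0.1 nM target library at 33 °C single turnover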
# In short: (§1)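 Three pooled Cleave-'n-Seq trials supplied the data, with k3 capped at 0.0001 min^-1. In each, […] transcribed, DNA-blocked target RNA library and 1 nM active affinity-purified piRISC with one synthetic guide reacted in HEPES–potassium acetate buffer at 33 °C for 0–8 or 0–960 min, with or without 500 nM GTSF1 partner protein. Uncleaved targets were sequenced and normalised to depth and to weakly complementary targets. A burst-and-steady-state fit provided the pre-steady-state cleavage rate.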
# [2] = system: EfPiwi piRISC loaded with L1MC piRNA (26 nt); assay: pre-steady-state target cleavage rate (min^-1); auxiliary factor: 500 nM Ephydatia muelleri Gtsf1; guide: L1MC piRNA 5'p-UAACUAAAUACUAUGCAAGCUGUAGG; MIWI and MILI are mouse PIWI proteins and EfPiwi is from a freshwater sponge; tags in brackets are library labels; higher = faster piRNA-guided slicing of the target
# In short: as §1
# [3] = auxiliary factor: 500 nM mouse GTSF1
# [4] = auxiliary factor: none (no GTSF1)
Sequence,"pre-steady-state target cleavage rate [1, 3]","pre-steady-state target cleavage rate [1, 4]",pre-steady-state target cleavage rate [2]
UCCUGGAUCAGCUUGCAUAGUGUUUAGUUA,0.2 ± 0.018,0.00361 ± 0.003,0.0156 ± 0.0035
UCCUGGAACAGCUUGCAUAGUAUUAUGUUA,0.105 ± 0.026,0.00259 ± 0.0025,0.00324 ± 0.0021
UCCUGCACAGCUUGCAUAGUAUUUAGUUA,0.317 ± 0.018,0.00995 ± 0.0028,0.0745 ± 0.016
UCCUCCUACAGGUUGCAUAGUUUUUAGUUA,0.0349 ± 0.0064,0.00478 ± 0.0018,0.00915 ± 0.0022
UCCUGGAUCAGCUAGCAAAGUAUUUAGUUA,0.0976 ± 0.012,0.00566 ± 0.0019,0.00308 ± 0.0029
UCCUGGAACAGCUUGCAAAGUAUUUAGUAA,0.158 ± 0.022,0.00401 ± 0.0024,0.00293 ± 0.0022
UCCUCCUACAGCUUGCAAAGUAAUUAGUUA,0.116 ± 0.012,0.00331 ± 0.0024,0.00531 ± 0.0022
UCCUGGAUCACGUUGCAUAGUAUUUAGUUA,0.206 ± 0.019,0.00683 ± 0.0026,0.0686 ± 0.017
UCCUCGUACAGCUUGCAUAGUAAUUAGUUA,0.283 ± 0.017,0.00698 ± 0.0019,0.111 ± 0.033
UCCUCCUACAGCUUGCAUAGUCUUUAGUUA,0.198 ± 0.023,0.00522 ± 0.0021,0.0068 ± 0.0025
UCCUGGUACAGCUUUCAUAGUAUUUAGUUA,0.22 ± 0.042,0.0103 ± 0.0032,0.00404 ± 0.0023
UCCUGGUACGGCUUGCAUAGUAUUUAGUUA,0.195 ± 0.03,0.0133 ± 0.0047,0.00921 ± 0.0043
UCCUGGAUCAGCUCUGCAUAGUAUUUAGUUA,0.246 ± 0.024,0.00786 ± 0.0034,0.101 ± 0.023
UCCUGCUACUGCAUGCAUAGUAUUUAGUUA,0.282 ± 0.025,0.00943 ± 0.0022,0.00847 ± 0.0024
UCCUGGAUGUCCUCUGCAUAGUAUUUAGUUA,0.0405 ± 0.0082,0.00562 ± 0.0033,0.00412 ± 0.003
UCCUGCUACAGCUUGCAUAGUAUUUAUGUUA,0.182 ± 0.023,0.00699 ± 0.0022,0.00419 ± 0.0019
UCCUCCUACAGCUUGCAUAGUAAUUAGUUA,0.275 ± 0.022,0.00666 ± 0.0023,0.0117 ± 0.0045
UCCUGGUUCAGCAUGCAUAGUAUUUAGUUA,0.199 ± 0.026,0.0092 ± 0.0032,0.0347 ± 0.0092
UCCUGGAUCAGCUUUCAUAGUAUUUAGUUA,0.204 ± 0.018,0.0048 ± 0.0029,0.0103 ± 0.0032
UCCUGGAUCCGCUUGCAUAGUAUUUAGUUA,0.297 ± 0.019,0.00868 ± 0.0026,0.146 ± 0.029
UCCUCCUACAGCUUGCAUAGUAUUAUAGUUA,0.258 ± 0.019,0.00434 ± 0.0022,0.00777 ± 0.0033
UCCUGGAACAGCUUGCAAUGUAUUUAGUUA,0.0726 ± 0.0083,0.00437 ± 0.002,0.00454 ± 0.0035
UCCUGGAACAGCUUGGAUAGUAUUUAGUUA,0.27 ± 0.013,0.0119 ± 0.0026,0.0302 ± 0.0072
UCCUCCUACAGGAAGCAUAGUAUUUAGUAA,0.247 ± 0.018,0.00328 ± 0.0023,0.00397 ± 0.0031

Sequence,"pre-steady-state target cleavage rate [1, 3]","pre-steady-state target cleavage rate [1, 4]",pre-steady-state target cleavage rate [2]
UCCUGGAUCAGCUUGCAUAGUAAUUUAGUUA,0.162 ± 0.018,0.00701 ± 0.0022,0.00371 ± 0.0025
UCCUGGUACACCUUGCAUAGUAUUUAGUUA,0.147 ± 0.026,0.00607 ± 0.0034,0.00345 ± 0.0027
UCCUGGAACAACUUGCAUAGUAUUUAGUUA,0.262 ± 0.022,0.0104 ± 0.0027,0.0809 ± 0.023
UCCUGGAUGUGCUUGCAUAGUAUAAAGUUA,0.0611 ± 0.011,0.00318 ± 0.0025,0.00378 ± 0.0034
UCCUCCUACAGCAUGCUUAGUAUUUAGUUA,0.206 ± 0.015,0.00645 ± 0.0024,0.0116 ± 0.0032
UCCUCCUACAGCUUGGAUAGUAUUUAGUUA,0.294 ± 0.017,0.0109 ± 0.003,0.057 ± 0.012
UCCUGGUUCAGCUUGCAUAGUAUUUUGUUA,0.16 ± 0.03,0.00444 ± 0.0036,0.00528 ± 0.0032
UCCUGGAAUAGCUUGCAUAGUAUUUAGUUA,0.221 ± 0.015,0.0149 ± 0.0032,0.0137 ± 0.0037
UCCUGGAUGUGCGUGCAUAGUAUUUAGUUA,0.107 ± 0.012,0.0107 ± 0.0032,0.00405 ± 0.0027
UCCUGGAACACGCUUGCAUAGUAUUUAGUUA,0.249 ± 0.025,0.0151 ± 0.0044,0.0331 ± 0.011
UCCUGGAACGAGCUUGCAUAGUAUUUAGUUA,0.239 ± 0.024,0.00792 ± 0.0025,0.00926 ± 0.0022
UCCUGGAACAGCUUGCAUAGUAAAUAGUUA,0.153 ± 0.021,0.0034 ± 0.0027,0.00589 ± 0.0023
UCCUGGUUACAGCUUGCAUAGUAUUUAGUUA,0.256 ± 0.025,0.03 ± 0.0078,0.0881 ± 0.021
UCCUGCUACUGCUUGCAAAGUAUUUAGUUA,0.0928 ± 0.013,0.00523 ± 0.0021,0.00588 ± 0.0023
UCCUCCUCCAGCUUGCAUAGUAUUUAGUUA,0.265 ± 0.019,0.00605 ± 0.0026,0.194 ± 0.056
UCCUGGUACAGCUUGCAUAGUAUUUUGUUA,0.118 ± 0.024,0.00398 ± 0.0037,0.00618 ± 0.003
UCCUCGUUCAGCUUGCAUAGUAUUUAGUUA,0.262 ± 0.015,0.00616 ± 0.0018,0.104 ± 0.021
UCCUGGAACAGCAUGCUUAGUAUUUAGUUA,0.217 ± 0.019,0.005 ± 0.0026,0.00591 ± 0.0025
UCCUCCUACAGCUUGCAUAGUUUUAGUUA,0.0249 ± 0.0085,0.0026 ± 0.0026,0.00276 ± 0.0023
UCCUGGAUGUCCUUGCAUAGUAUUUAUUUA,0.0674 ± 0.018,0.00292 ± 0.0029,0.00464 ± 0.0036
UCCUGGAUCAGCUUGCAUAGUAUUUAGUAA,0.24 ± 0.016,0.00751 ± 0.0025,0.00774 ± 0.0024
UCCUGGAUGAGCAUUGCAUAGUAUUUAGUUA,0.212 ± 0.022,0.0105 ± 0.0025,0.008 ± 0.0029
UCCUGGAUGUGUCUUGCAUAGUAUUUAGUUA,0.072 ± 0.013,0.014 ± 0.004,0.113 ± 0.038

# Source: the supplement of paper PMC10338343
